Molecules are shown by their SMILES. In all, about 2,000 compounds went through this assay and fewer than 10 were called active. Not all results are given here. A number with no mark means an inactive call.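 How the source made its calls: active means growth inhibition of at least 75% in every replicate, which also brings the mean inhibition to 75% or more; inconclusive means mean inhibition 75% or more but some replicate under 75%; inactive means the rest.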

The results in this text go back to PubChem BioAssay AID504594 (Broad Institute, 2011).

The assay in a line: growth inhibition of PfHsp90-dependent yeast, primary screen, antimalarial PfHsp90 inhibitor project, S. cerevisiae, BacTiter-Glo luminescence (AID 504594).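 Further: 0% = DMSO neutral control wells and 100% = 20 µM radicicol control wells; higher value means stronger growth inhibition because the sign is flipped.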 As to conditions: S. cerevisiae expressing PfHsp90, BacTiter-Glo growth, 48 h; at 9.4 µM; active compounds read high.
Regarding `CC(C)(C)C(O)C(Oc1ccc(Cl)cc1)n1cncn1` (stereo not given), the growth inhibition was 96.5% (active). Turning to `CN1CCN(C(=O)OC2c3nccnc3C(=O)N2c2ccc(Cl)cn2)CC1` (stereo not given), the growth inhibition is 6.28%. The value for `CCOc1ccc(N2C(=O)NC(=O)/C(=C\c3cc(OC)c(OC)cc3[N+](=O)[O-])C2=O)cc1` was -0.939%; that for `c1ccc(Cn2ccnc2)cc1` was -14.6%; that for `C[N+]1(C)CCN(c2ccccc2)CC1` was 4.14%.

Regarding `O=S(=O)(c1ccc(F)cc1)N1CCCCC1c1cccnc1` (stereo not given), the growth inhibition is -1.69%. For the molecule `Clc1ccc(CSC(Cn2ccnc2)c2ccc(Cl)cc2Cl)cc1` (stereo not given), the growth inhibition is 95% (active). For the molecule `Cn1c(O)c(C=NCCc2c[nH]c3ccccc23)c(=O)n(C)c1=O`, the growth inhibition was -4.75%. The value for `O=C1NC(=O)C2(Cc3ccccc3N3CCCC32)C(=O)N1c1ccc(Cl)cc1` (stereo not given) was -0.293%; that for `COc1cc2c3cc1Oc1cc(ccc1O)C[C@@H]1c4c(cc(OC)c(O)c4Oc4ccc(cc4)C[C@H]3N(C)CC2)CCN1C` was -1.85%.
